Inconclusive results are not listed. A call without a number means that no potency is given here. The source made the active and inactive calls. The call rests on the fitted dose curve; in most records, active means well fitted inhibition curve with a large enough effect; inconclusive means small, poorly fitted or top-dose-only effect; inactive means no such curve, though single readings can be large or run the other way.

The nature of this test: qHTS to identify inhibitors of the type 1 interferon - major histocompatibility complex class I in skeletal muscle: tertiary screen by RT-qPCR. To be noted: C25cl48 human myoblasts, IFN-beta, HLA-B RT-qPCR, 24 h; series mostly up to 49.8 µM. An excerpt:
Assay Submitter (PI): Travis B. Kinder Ph.D. & James Inglese Ph.D. Assay Development and Screening Technology Laboratory (ADST) National Center for Advancing Translational Sciences (NCATS), Rockville, MD National Institute of Health (NIH), Bethesda, Maryland Idiopathic inflammatory myopathies, collectively referred to as myositis, are a group of rare autoimmune diseases characterized by skeletal muscle inflammation, weakness, and usually accompanied by systemic pathologies of the skin, lungs, or vasculature. Current immunosuppressive therapies and glucocorticoids are often not curative and are accompanied by harsh side effects, especially in children with juvenile myositis. We initiated a drug repurposing and development program to identify more targeted, less toxic therapeutics to treat myositis. Although its cause is not known, muscle from a subset of patients have an abundance of the inflammatory type 1 interferon (IFN) and a down-stream product major histocompatibility complex class I (MHC class I), which are both thought to contribute to damage and weakness. We conducted quantitative high throughput screening (qHTS) on 6,576 compounds (4,679 unique) through a series of cell-based assays to identify those that inhibit the IFN-stimulated expression of MHC class I in muscle precursor cells (myoblasts). The compound identification and evaluation strategy utilized a primary screen with reporter-tagged MHC class I in genome-engineered myoblasts, ATP content counter screen for viability, HLA-ABC immunofluorescence secondary screen, and HLA-B RT-qPCR tertiary screen. To determine if active compounds identified by qHTS in HLA-B HiBit reporter cells, and confirmed by HLA-ABC immunofluorescence, can inhibit the transcription of HLA-B mRNA, compounds were assayed by RT-qPCR. Briefly, 62 compounds identified from primary, counter, and secondary screening as inhibitory with minimal cytotoxicity were dispensed into 384-well plates using acoustic dispensing in a 6-point, 1:7 titration with a high final concentration of 10 uM. Normal immortalized human myoblasts C25cl48 were added to the plate with 4.0 ng/ml human IFN-beta for 24 hours, and cells were harvested and assayed by the Cells-to-Ct kit with TaqMan assays (Thermo Fisher).
PROTOCOL TABLE (as described by Inglese et al., 2007) SEQUENCE No. (e.g., 1, 2, 3, etc.); […] (e.g., Cells, Incubation, Reagent, etc.); VALUE; DESCRIPTION 0; Compounds; 150 nl; Follow-up compounds dispensed at 150 nl/well with Labcyte Echo 655 acoustic dispenser into one Corning white/clear bottom, high base TC 384-well plates (3765) 1a; Cells; 30 uL; Using a p200 manual pipette, seed 780 cells/well into 1 plate in 30 ul/well of iHSKM growth medium without dexamethasone into columns wells A1-A6. […]
On to `Cc1[nH]nc2ccc(-c3cncc(OC[C@@H](N)Cc4c[nH]c5ccccc45)c3)cc12`, for which the Potency is 207 nM (active).
To `C[C@@H]1O[C@@H](O[C@@H]2C=C3CC[C@@H]4[C@H](CC[C@]5(C)[C@@H](c6ccc(=O)oc6)CC[C@]45O)[C@@]3(C)CC2)[C@H](O)[C@H](O)[C@H]1O` belongs “inactive”; to `CC(C)[C@]12O[C@H]1[C@@H]1O[C@@]13[C@@]1(C)CCC4=C(COC4=O)[C@@H]1C[C@@H]1O[C@@]13C2=O`, “inactive”.
The result for `C[C@@H]1O[C@@H](O[C@H]2C[C@@H](O)[C@]3(CO)[C@H]4[C@H](O)C[C@]5(C)[C@@H](C6=CC(=O)OC6)CC[C@]5(O)[C@@H]4CC[C@]3(O)C2)[C@H](O)[C@H](O)[C@H]1O` reads “inactive”; that for `COc1cccc2c1C(=O)c1c(O)c3c(c(O)c1C2=O)C[C@@](O)(C(=O)CO)CC3OC1CC(N2CCOC(OC)C2)C(O)C(C)O1` (stereo not given in full), 92.4 nM (active).

The values are drawn from PubChem BioAssay AID1347415 (National Center for Advancing Translational Sciences (NCATS), 2020).
